These results are taken from PubChem BioAssay.

Calls of active or inactive are those of the source.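 How the source made its calls: active means thallium flux through the channel raised or lowered by more than 3 SD from vehicle-only wells, actives on both sides; inactive means the rest.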

The first test relates to F380Y. Put plainly: BK channel mutant inhibitors and activators – cell-based, U2OS BacMam, thallium flux, beta subunits, selectivity assay, profiling panel (AID 1259406).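 Further: initial slope of Thallos dye fluorescence rise after thallium is added; log ratio against the mean of 0.3% DMSO vehicle wells on the same plate.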 Particulars: U2OS BacMam BK variants, at 30 µM.
For the compound `CS(=O)(=O)c1ccc(C2=C(c3ccccc3)C(=O)OC2)cc1`, the log fold change Tl+ flux was 0.0227 (inactive).

Take `Cc1cccc(C)c1NC(=O)C1CCCCN1C` (stereo not drawn): the log fold change Tl+ flux is 0.0251 (inactive).

With `COc1ccc(/C=C/C(=O)Nc2ccccc2C(=O)O)cc1OC`, the log fold change Tl+ flux is -0.0454 (inactive).

On to `CCCCC(=O)N(Cc1ccc(-c2ccccc2-c2nn[nH]n2)cc1)[C@H](C(=O)O)C(C)C`, for which the log fold change Tl+ flux is 0.0751 (inactive).

Take `CC(C(=O)O)c1ccc(-c2ccccc2)c(F)c1` (stereo not drawn): the log fold change Tl+ flux is 0.0247 (inactive).

For `Nc1ncnc2c1ncn2[C@@H]1O[C@H](CO)[C@@H](O)[C@@H]1O`, the log fold change Tl+ flux was -0.000678 (inactive).

With `CN(C)c1nc(N(C)C)nc(N(C)C)n1`, the log fold change Tl+ flux is 0.0102 (inactive).

In the case of `Cc1occc(=O)c1O`, the log fold change Tl+ flux was 0.00693 (inactive).

Consider `COc1ccc(-c2cc(=O)c3c(OC)c(OC)c(OC)c(OC)c3o2)cc1OC`, for which the log fold change Tl+ flux is 0.00321 (inactive).

Take `CC(C)NCC(O)COc1cccc2ccccc12` (stereo not drawn): the log fold change Tl+ flux is 0.0569 (inactive).

Regarding `COC(=O)[C@H](c1ccccc1Cl)N1CCc2sccc2C1`, the log fold change Tl+ flux is -0.0366 (inactive).

`C[N+]1(C)CCCC(OC(=O)C(O)(c2ccccc2)c2ccccc2)C1` (stereo not drawn): the log fold change Tl+ flux is 0.00904 (inactive).

Regarding `O=[N+]([O-])c1cccc2cn[nH]c12`, the log fold change Tl+ flux was 0.0311 (inactive).

As to `C[C@H]1COc2c(N3CCN(C)CC3)c(F)cc3c(=O)c(C(=O)O)cn1c23`, the log fold change Tl+ flux was -0.012 (inactive).

Regarding `CC(C)NCC(O)COc1ccc(CC(N)=O)cc1` (stereo not drawn), the log fold change Tl+ flux is -0.0247 (inactive).

Regarding `CNCCC(Oc1ccc(C(F)(F)F)cc1)c1ccccc1` (stereo not drawn), the log fold change Tl+ flux was 0.129 (active).

Turning to `CC1=C(/C=C/C(C)=C/C=C/C(C)=C\C(=O)O)C(C)(C)CCC1`, the log fold change Tl+ flux is -0.00963 (inactive).

Turning to `CCc1ccc(CCOc2ccc(CC3SC(=O)NC3=O)cc2)nc1` (stereo not drawn), the log fold change Tl+ flux is 0.00439 (inactive).

With `CC[C@H]1OC(=O)[C@H](C)[C@@H](O[C@H]2C[C@@](C)(OC)[C@@H](O)[C@H](C)O2)[C@H](C)[C@@H](O[C@@H]2O[C@H](C)C[C@H](N(C)C)[C@H]2O)[C@](C)(OC)C[C@@H](C)C(=O)[C@H](C)[C@@H](O)[C@]1(C)O`, the log fold change Tl+ flux was 0.0307 (inactive).

In the next test the test system is F380Y/beta1. The test is described as above. Particulars: U2OS BacMam BK variants, at 30 µM.
In the case of `CS(=O)(=O)c1ccc(C2=C(c3ccccc3)C(=O)OC2)cc1`, the log fold change Tl+ flux is 0.00163 (inactive).

Turning to `Cc1cccc(C)c1NC(=O)C1CCCCN1C` (stereo not drawn), the log fold change Tl+ flux was 0.0319 (inactive).

`COc1ccc(/C=C/C(=O)Nc2ccccc2C(=O)O)cc1OC`: the log fold change Tl+ flux is -0.00383 (inactive).

Regarding `CCCCC(=O)N(Cc1ccc(-c2ccccc2-c2nn[nH]n2)cc1)[C@H](C(=O)O)C(C)C`, the log fold change Tl+ flux was -0.0013 (inactive).

With `CC(C(=O)O)c1ccc(-c2ccccc2)c(F)c1` (stereo not drawn), the log fold change Tl+ flux is 0.0374 (inactive).

Consider `Nc1ncnc2c1ncn2[C@@H]1O[C@H](CO)[C@@H](O)[C@@H]1O`, for which the log fold change Tl+ flux was 0.0507 (inactive).

For the compound `CN(C)c1nc(N(C)C)nc(N(C)C)n1`, the log fold change Tl+ flux is 0.0385 (inactive).

Turning to `Cc1occc(=O)c1O`, the log fold change Tl+ flux was 0.0152 (inactive).

Regarding `COc1ccc(-c2cc(=O)c3c(OC)c(OC)c(OC)c(OC)c3o2)cc1OC`, the log fold change Tl+ flux was 0.0362 (inactive).

For the compound `CC(C)NCC(O)COc1cccc2ccccc12` (stereo not drawn), the log fold change Tl+ flux is -0.00888 (inactive).

With `COC(=O)[C@H](c1ccccc1Cl)N1CCc2sccc2C1`, the log fold change Tl+ flux was 0.0174 (inactive).

Turning to `C[N+]1(C)CCCC(OC(=O)C(O)(c2ccccc2)c2ccccc2)C1` (stereo not drawn), the log fold change Tl+ flux is -0.0251 (inactive).

As to `O=[N+]([O-])c1cccc2cn[nH]c12`, the log fold change Tl+ flux is 0.0616 (inactive).

On to `C[C@H]1COc2c(N3CCN(C)CC3)c(F)cc3c(=O)c(C(=O)O)cn1c23`, for which the log fold change Tl+ flux was 0.0152 (inactive).

As to `CC(C)NCC(O)COc1ccc(CC(N)=O)cc1` (stereo not drawn), the log fold change Tl+ flux was 0.000846 (inactive).

For `CNCCC(Oc1ccc(C(F)(F)F)cc1)c1ccccc1` (stereo not drawn), the log fold change Tl+ flux is 0.157 (active).

Turning to `CC1=C(/C=C/C(C)=C/C=C/C(C)=C\C(=O)O)C(C)(C)CCC1`, the log fold change Tl+ flux is -0.0325 (inactive).

As to `CCc1ccc(CCOc2ccc(CC3SC(=O)NC3=O)cc2)nc1` (stereo not drawn), the log fold change Tl+ flux is 0.0033 (inactive).

On to `CC[C@H]1OC(=O)[C@H](C)[C@@H](O[C@H]2C[C@@](C)(OC)[C@@H](O)[C@H](C)O2)[C@H](C)[C@@H](O[C@@H]2O[C@H](C)C[C@H](N(C)C)[C@H]2O)[C@](C)(OC)C[C@@H](C)C(=O)[C@H](C)[C@@H](O)[C@]1(C)O`, for which the log fold change Tl+ flux is 0.0264 (inactive).
